BAZ2B block – qHTS Assay for Inhibitors of BAZ2B. Bromodomain adjacent to zinc finger domain protein 2B (Homo sapiens), Q9UIF8. AlphaScreen BAZ2B-H3K14Ac peptide displacement. Potency, µM (titrated, usually from 114 µM), usual class: inhibitors. hit rate 4.4% among 360,000. AID 504333, 2011; further: nearly all actives have a fitted effect of over 60% in size
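AlphaScreen displacement of biotin-H3(5-23)K14Ac peptide (50 nM final) from BAZ2B (50 nM final) in PBS pH 7.4, 0.01% Tween-20; complex preformed 30 min RT, then compounds (top 110 uM) 30 min RT, beads 20 min dark.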
JMJD2A Tudor – qHTS Assay for Inhibitors of JMJD2A-Tudor Domain; Lysine-specific demethylase 4A (Homo sapiens), O75164; hit rate 4.4% among 390,000; AID 504339, 2011; AlphaScreen JMJD2A-Tudor / H3K4me3 peptide binding; Potency, µM (highest dose often 114 µM), actives largely listed as inhibitors; further: nearly all actives have a fitted effect of over 50% in size
L3MBTL1 block – qHTS Assay for the Inhibitors of L3MBTL1 | Lethal(3)malignant brain tumor-like protein 1 (Homo sapiens), Q9Y468 | AlphaScreen L3MBTL1–H3K9me1 peptide binding | Potency, µM (highest dose often 57.1 µM), hits mostly inhibitors | hit rate 0.66% among 230,000 | AID 485360, 2010; further: nearly all actives have a fitted effect of over 60% in size
Target sequence (Q9Y468 whole entry, looked up): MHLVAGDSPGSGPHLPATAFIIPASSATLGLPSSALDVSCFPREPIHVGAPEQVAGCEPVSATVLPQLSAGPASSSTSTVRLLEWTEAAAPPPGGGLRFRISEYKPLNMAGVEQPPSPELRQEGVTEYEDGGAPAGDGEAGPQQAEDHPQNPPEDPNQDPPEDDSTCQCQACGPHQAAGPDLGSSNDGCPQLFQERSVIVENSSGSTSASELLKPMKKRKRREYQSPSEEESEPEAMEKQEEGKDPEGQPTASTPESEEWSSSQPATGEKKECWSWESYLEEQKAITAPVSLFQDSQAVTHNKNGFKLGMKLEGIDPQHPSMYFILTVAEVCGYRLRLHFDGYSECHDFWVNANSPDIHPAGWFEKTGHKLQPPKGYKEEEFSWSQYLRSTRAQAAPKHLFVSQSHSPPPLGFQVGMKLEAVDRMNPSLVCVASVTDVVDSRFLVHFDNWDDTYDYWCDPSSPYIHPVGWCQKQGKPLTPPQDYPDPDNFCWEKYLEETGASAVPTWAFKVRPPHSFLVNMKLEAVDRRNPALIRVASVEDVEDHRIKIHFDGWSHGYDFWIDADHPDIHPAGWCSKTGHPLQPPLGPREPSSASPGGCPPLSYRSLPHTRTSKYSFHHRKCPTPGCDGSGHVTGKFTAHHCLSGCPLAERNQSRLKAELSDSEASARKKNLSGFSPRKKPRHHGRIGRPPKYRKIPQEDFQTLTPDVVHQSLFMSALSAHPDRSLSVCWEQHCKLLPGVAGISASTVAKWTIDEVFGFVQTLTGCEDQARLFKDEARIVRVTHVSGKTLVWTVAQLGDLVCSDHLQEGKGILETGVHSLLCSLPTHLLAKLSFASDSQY
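L3MBTL1 50 nM + b-AHA-H3(1-15)K9me1 75 nM, 30 min RT; compound added, 30 min RT; streptavidin donor/Ni-chelate acceptor beads 10 ug/mL each final, 30 min RT dark; AlphaScreen read.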
Sfp inh – qHTS Assay for Inhibitors of Bacillus subtilis Sfp phosphopantetheinyl transferase (PPTase). Potency, µM, most hits filed as inhibitors. 4'-phosphopantetheinyl transferase ffp (Bacillus subtilis), Q9F4F7. hit rate 3.5% among 310,000. Biochemical Sfp PPTase activity, qHTS;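 further: the enzyme is Sfp with the accession as filed and its product quenches rhodamine fluorescence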
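Buffer: 50 mM Hepes-Na pH 7.6, 10 mM MgCl2, 0.01% Nonidet P-40, 0.01% BSA. Enzyme 15 nM, pre-exposed to compound 15 min; substrates then added and fluorescence change tracked over 30 min.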
HP1b binding inh – HTS for Inhibitors of HP1-beta Chromodomain Interactions with Methylated Histone Tails | AlphaScreen HP1-beta / biotin-H3K9me3 peptide binding | hit rate 0.56% among 390,000 | Potency, µM (doses to about 114 µM), usual class: inhibitors | Chromobox protein homolog 1 (Homo sapiens), P83916 | AID 540317, 2011; further: nearly all actives have a fitted effect of over 70% in size
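AlphaScreen: HP1-beta (50 nM) preformed 30 min with biotin-H3(1-18)K9me3 peptide (50 nM) in PBS pH 7.4, 0.01% Tween-20. Compound added for 30 min at RT, then streptavidin donor/nickel chelate acceptor beads (10 ug/mL) for 30 min.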
G9a inh – qHTS Assay for Inhibitors of Histone Lysine Methyltransferase G9a; Histone-lysine N-methyltransferase EHMT2 (Homo sapiens), Q96KQ7; G9a H3K9 monomethylation, AlphaScreen, 2 h; Potency, µM (series often up to 102 µM), actives largely listed as inhibitors; hit rate 8.8% among 350,000; AID 504332, 2011; further: nearly all actives have a fitted effect of over 75% in size
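AlphaScreen read-out: biotin-H3K9 peptide (500 nM) methylation by 20 nM enzyme with 20 uM SAM, 2 h at room temperature after 15 min compound preincubation; anti-monomethyl H3K9 antibody plus donor/acceptor beads, 10 min dark.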
A number is an active result; n = inactive; u = inconclusive; x = not tested or not shown; [ ] = another dose, or the depositor's remark. Most compounds without a hit are left out; they make up all but 12% or so of the library. The call rests on the fitted dose curve; in most records, active means well fitted curve in the direction sought with a large enough effect; inconclusive means small, poorly fitted or top-dose-only effect, or another doubt; inactive means no such curve, though single readings can be large; an effect the other way counts as inactive or inconclusive.

SMILES	BAZ2B block	JMJD2A Tudor	L3MBTL1 block	Sfp inh	HP1b binding inh	G9a inh
Cc1ccc(N2CCN(/N=C/c3sccc3C)CC2)cc1	n	n	n	n	n	n
Cc1ccc(N2C(=O)c3ccccc3C2O)nc1 (centres undefined)	n	x	n	n	x	u
CC[n+]1c(/C=C2/C=C(C)CC(C)(C)C2)sc2ccc(OC)cc21	56µM	50µM	n	14µM	20µM	n[12.7 µM]
Cc1cccc(OCCCCn2nnc3sc4c(c3c2=O)CCC(C)C4)c1 (centres undefined)	u	71µM	x	x	n	u
CCOC(=O)CCNC(C(=O)OCC)c1ccccc1 (centres undefined)	u	35.5µM	x	n	u	u
O=C(O)c1ccc(NCc2nc3ccccc3n2Cc2ccccc2)cc1	50.1µM	n	n	n	n	n
CC(OC(=O)c1cccc(S(=O)(=O)N2CCCCCC2)c1)C(=O)Nc1ccc(S(N)(=O)=O)cc1 (centres undefined)	n	n	n	x	n	50.1µM
CNc1nc(-c2ccc3c(c2)CCN3C(=O)c2ccccc2F)c(C)s1	n	n	n	22µM	n	35µM
O=C1ON=C(c2ccccc2)/C1=C\c1ccco1	u	n	22µM	14µM	n	32µM
COc1ccccc1NC(=O)c1ccc(N2CC3CC(C2)c2cccc(=O)n2C3)c(NC(=O)c2ccncc2)c1 (centres undefined)	n	n	x	n	n	16µM
CCOC(=O)CSc1c(-c2cccs2)[nH]c2ccccc12	n	n	n	n	n	n
Clc1ccc(-c2[nH]ncc2N=Nc2ccccc2)cc1	u	u	x	n	n	u
CCN(CC)CCNC(CC(=O)Nc1ccc(Cl)cc1Cl)C(=O)O (centres undefined)	n	n	n	n	n	8.91µM
COc1ccc(-c2nsc(SCC(=O)Nc3cc(C)on3)n2)cc1	n	u	n	15.8µM	u	3.55µM
CCCN(C(=O)c1cc2c(s1)-c1ccccc1SC2)c1ccccc1F	n	n	x	x	n	n
CC(C)(C)C(=O)C(Cl)C(=O)Nc1ccccc1 (centres undefined)	n	n	x	45µM	n	u
Cc1ccc(C(=O)c2cc3c(cc2N)OCCO3)cc1	35µM	50µM	u	n	n	28µM
COc1ccccc1C(=O)Nc1nnc(S(=O)(=O)N2CCC(C)CC2)s1	n	n	x	n	n	79µM
COCCN(C(=O)CCC(=O)Nc1cc(C)on1)C(C(=O)NC1CCCC1)c1ccc(C(C)C)cc1 (centres undefined)	n	n	x	n	n	u
CN(c1ccccc1)c1ncnc2c1cnn2C	n	n	x	x	n	n
COc1cc(/C=N/NC(=S)NCCN2CCOCC2)cc(OC)c1O	n	n	n	22µM	n	u
O=C(CN1CCCCC1)N1CCc2ccccc21	n	n	n	n	n	n
Cc1sc2ncn(CC(=O)N(C)C3CCCCC3)c(=O)c2c1C	n	n	n	x	n	40µM
CC[C@]1(C(=O)OC)[C@H]2C(=O)N(Cc3ccccc3)C(=O)[C@H]2[C@H]2CN(C)C(=NCc3ccccc3)N21	x	n	n	x	n	x
CC1CCC2C(C1)Nc1c(C(=O)O)cccc1C2(C)C (centres undefined)	79µM	n	n	n	n	x
SMILES	BAZ2B block	JMJD2A Tudor	L3MBTL1 block	Sfp inh	HP1b binding inh	G9a inh
CCc1ccc(N2CC(C(=O)Nc3cccc(C(=O)NC4CC4)c3)CC2=O)cc1 (centres undefined)	n	n	n	x	n	n[2.33 µM]
CCCCCCSC1=C(C#N)C(=O)NC2(CCCCC2)S1	u	56µM	n	n	u	13µM
CCOC(=O)C1=NN(N=O)C2(CC(=O)N(c3cc(C)cc(C)c3)C2=O)C1 (centres undefined)	n	n	x	n	n	4.5µM
O=C(NCCN1CCOCC1)C(=O)NCC1OCCCN1S(=O)(=O)c1cc(F)ccc1F (centres undefined)	n	n	x	n	n	n
Cc1ccc(/C=N/n2c(-c3cccnc3)n[nH]c2=S)o1	u	5µM	n	56µM	n	28µM
CCN1/C(=C/c2ccc3cc(C)cc(C)c3[n+]2CC)Sc2cc(C)ccc21	u	16µM	n	10µM	u	16µM
COc1cccc(/C=N/n2c(-c3n[nH]c4c3CCC4)n[nH]c2=S)c1O	n	7.9µM	n	25µM	u	1.4µM
O=C1NC(c2ccccc2Br)=N/C1=C\c1ccco1	n	u	x	u	n	44.7µM
Cc1ccc(NC(=O)CSc2nnc3nc(C)cc(C)n23)cc1	n	n	x	x	n	n
O=C(c1cc(C(F)(F)F)cc(C(F)(F)F)c1)N1CCC2(CC1)CCN(c1ccccc1)CC2	x	x	x	n	x	n[12.7 µM]
COc1ccc(-c2csc(/C(C#N)=C\c3ccc(O)c([N+](=O)[O-])c3)n2)cc1OC	11µM	13µM	n	n	u	x
CCOc1ccc(C2C(C(=O)Nc3ccccc3)=C(C)Nc3nc(-c4ccccc4Cl)nn32)cc1OC (centres undefined)	n	n	x	x	n	n
CCCN(CCC)CC(O)Cn1cc(/C=C/C(=O)c2ccc(Br)cc2)c2ccccc21 (centres undefined)	n	u	x	x	n	n
C/C(=N\NC(=O)c1cc([N+](=O)[O-])cc([N+](=O)[O-])c1)c1ccco1	n	n	n	35µM	n	x
Cc1ccc(NC(=S)NCCc2ccccc2)nc1	n	n	n	n	n	1.6µM
CCCCN(CCCNC(=O)c1cc(Nc2ccc(OC)c(OC)c2)nc2ccccc12)c1ccccc1	x	u	x	x	n	n
C[C@H]1COc2c(N3CCN(C)CC3)c(F)cc3c(=O)c(C(=O)NCc4ccco4)cn1c23	x	x	x	n	x	x
Cc1cccc(OCC(=O)Nc2cccc(OCc3cc(=O)n4cccc(C)c4n3)c2)c1	n	n	x	x	n	n
Cc1cc(CN2CCCC(CNC(=O)c3ccc(F)cc3)C2)cc(C)c1O (centres undefined)	n	n	n	n	n	79µM
CCOC(=O)c1c(S(=O)(=O)N2CCN(c3cc(Cl)ccc3C)CC2)c(C)n(C)c1C	n	u	x	x	n	n
CCC(=O)c1ccc(OC(=O)c2cnccn2)cc1	n	n	n	n	n	u
CC(=O)Nc1cccc(NC(=O)C2(c3cccs3)CCOCC2)c1	n	n	x	x	n	n
COCCn1c(C)cc(C(=O)COC(=O)c2cncc(Br)c2)c1C	u	n	n	n	n	u
O=S(=O)(O)NC1CCCCC1	x	x	x	n	x	n[12.7 µM]
CCN(CC)CCCNCC(=O)Nc1ccc2c(c1)CCC2	56µM	28µM	n	89µM	u	35µM
COc1cc2c(c(O)c1OC)-c1c(cc(OC)c(OC)c1O)[C@@H](OC(=O)c1ccccc1)[C@@](C)(O)[C@@H](C)[C@@H]2OC(C)=O	50µM	x	x	n	x	n
Cc1ccccc1CN1CCN(C(C)C(=O)NNC(=O)c2ccc(F)cc2)CC1 (centres undefined)	n	n	n	x	n	n
CC(C)c1ccc(NC2CCCN(C(=O)c3cccnc3)C2)cc1 (centres undefined)	n	n	x	n	n	79µM
C[C@@H]1O[C@@H](OC2C(O)C(OCCc3ccc(O)c(O)c3)OC(CO)C2OC(=O)/C=C/c2ccc(O)c(O)c2)[C@H](O)[C@H](O)[C@H]1O (some centres undefined)	32µM	x	u	x	x	u

Bioassay records (PubChem)
